Where “and” joins values, the source holds several entries; their conditions need not be identical. Identical values can stand only once. Inconclusive results are not listed. Some structures have more than one record in an assay (separate samples or runs), and their calls can disagree. Calls of active or inactive are those of the source. The calls were made as follows: active = hit-call score of the fitted dose curve at least 0.9, where 1 is the maximum; inconclusive = response in the unintended direction; inactive = score below 0.9.
How the values were obtained:
[1] = molecular target: Cellular tumor antigen p53 (Homo sapiens) (UniProt P04637); test: TOX21_p53_BLA_p4_ratio: Tox21 HCT-116 p53 Agonism Beta-lactamase Assay, Ratio, Phase 4 (AID 2283601)
Outline: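 HCT-116 p53 beta-lactamase reporter cells (4000/well) preincubated 5 h, then compound (217-fold dilution of DMSO stock) for 16 h at 37C. CCF4-AM substrate added 2 h at room temperature; 460/530 nm emission ratio fitted upward versus DMSO.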

[2] = Tanguay_ZF_120hpf_MORT_legacy: (Legacy) Oregon State University Tanguay Lab 120 Hour Post-fertilization zebrafish Assay for Mortality (AID 2283633);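 as to AC50: fitted as increase in binary mortality versus DMSO negative control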
Outline: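 Brightfield scoring of embryo death (binary) at 24 and 120 hpf; static exposure 6–120 hpf, 28C, sealed and foil-covered. Pronase-dechorionated 5D wild-type larvae, single embryo per well. DMSO 0.64% v/v; trimethyltin chloride 5uM positive control.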

[3] = Tanguay_ZF_120hpf_YSE_legacy: (Legacy) Oregon State University Tanguay Lab 120 Hour Post-fertilization zebrafish Assay for Yolk Sac Edema (AID 2283634);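 as to AC50: actives raise the incidence of yolk sac edema above the DMSO baseline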
Outline: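 Binary brightfield scoring of yolk sac edema at 120 hpf; DMSO baseline, gain-of-signal fitting. Dechorionated 5D larvae, one per well, static exposure 6–120 hpf, 28C, 0.64% DMSO. Dead embryos not scored.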

[4] = Tanguay_ZF_120hpf_AXIS_legacy: (Legacy) Oregon State University Tanguay Lab 120 Hour Post-fertilization zebrafish Assay for Body Axis Malformation (AID 2283635);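 as to AC50: potency for an increased fraction of larvae scored with body axis malformation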
Outline: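 Embryos: 5D wild-type, pronase-dechorionated 4 hpf; static exposure 6–120 hpf, 28C, sealed, dark, 1 embryo/well, 0.64% DMSO. 120 hpf axis malformation scored present/absent; dead embryos excluded. Analysed as gain of signal vs DMSO.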

[5] = Tanguay_ZF_120hpf_EYE_legacy: (Legacy) Oregon State University Tanguay Lab 120 Hour Post-fertilization zebrafish Assay for Eye Malformation (AID 2283636);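 also: binary presence or absence of eye malformation scored by brightfield in 120 hpf larvae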
Outline: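 5D wild-type embryos, pronase-dechorionated at 4 hpf; static exposure 6–120 hpf, 28C, dark; DMSO 0.64% final; 5uM trimethyltin chloride positive control. Binary eye-defect scoring at 120 hpf; dead embryos not scored.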

[6] = Tanguay_ZF_120hpf_SNOU_legacy: (Legacy) Oregon State University Tanguay Lab 120 Hour Post-fertilization zebrafish Assay for Snout Malformation (AID 2283637)
Outline: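 Binary brightfield scoring of snout malformation at 120 hpf. Dechorionated 5D wild-type embryos, one per well, static exposure from 6 hpf at 28C, sealed and dark; final DMSO 0.64% (vol/vol), DMSO as baseline; 5uM trimethyltin chloride positive control.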

[7] = Tanguay_ZF_120hpf_JAW_legacy: (Legacy) Oregon State University Tanguay Lab 120 Hour Post-fertilization zebrafish Assay for Jaw Malformation (AID 2283638);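 as to AC50: active means more embryos with jaw malformation than DMSO controls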
Outline: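 Binary jaw-malformation calls at 120 hpf by brightfield imaging; DMSO (0.64% v/v) = baseline. Embryos: 5D wild-type, pronase-dechorionated, one per well from 6 hpf, static exposure, 28C, sealed, dark.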

[8] = Tanguay_ZF_120hpf_OTIC_legacy: (Legacy) Oregon State University Tanguay Lab 120 Hour Post-fertilization zebrafish Assay for Otic Vesicle Malformation (AID 2283639)
Outline: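 Wild-type zebrafish larvae, whole-embryo exposure from early stage to 120 hpf at 28C. Binary brightfield scoring of otic vesicle morphology, fitted in the positive direction against the DMSO baseline.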

[9] = Tanguay_ZF_120hpf_PE_legacy: (Legacy) Oregon State University Tanguay Lab 120 Hour Post-fertilization zebrafish Assay for Pericardial Edema (AID 2283640);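 as to AC50: potency for increased incidence of pericardial edema versus DMSO baseline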
Outline: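 Static waterborne exposure, 5D wild-type embryos, 28C, to 120 hpf; final DMSO 0.64% (vol/vol). Binary PE call at 120 hpf by brightfield; fitted upward vs DMSO baseline. 5uM trimethyltin chloride as positive control.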

[10] = Tanguay_ZF_120hpf_BRAI_legacy: (Legacy) Oregon State University Tanguay Lab 120 Hour Post-fertilization zebrafish Assay for Brain Malformation (AID 2283641)
Outline: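 Read-out: binary brain morphology call at 120 hpf (brightfield), fitted in gain-of-signal direction vs DMSO. Wild-type Tropical 5D embryos, static exposure, 28C, 0.64% DMSO final; 5uM trimethyltin chloride as positive control.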

Measured: AC50

Sequence of Cellular tumor antigen p53 (Homo sapiens) (P04637 whole entry, looked up): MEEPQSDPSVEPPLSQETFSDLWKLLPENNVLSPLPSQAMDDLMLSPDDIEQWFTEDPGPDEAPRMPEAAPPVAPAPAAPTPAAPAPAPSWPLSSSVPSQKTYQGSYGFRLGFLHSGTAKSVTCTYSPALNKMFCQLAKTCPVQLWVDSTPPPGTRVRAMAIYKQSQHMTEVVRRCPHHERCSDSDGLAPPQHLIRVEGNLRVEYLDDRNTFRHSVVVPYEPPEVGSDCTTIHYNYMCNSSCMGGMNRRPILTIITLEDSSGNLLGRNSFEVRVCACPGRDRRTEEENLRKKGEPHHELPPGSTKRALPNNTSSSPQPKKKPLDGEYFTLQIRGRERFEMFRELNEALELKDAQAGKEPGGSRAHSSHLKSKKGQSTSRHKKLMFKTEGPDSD

COC(=O)c1ccccc1CS(=O)(=O)NC(=O)Nc1nc(OC)cc(OC)n1
inactive: [1]

O=C(Nc1ccccc1)Nc1cnns1
active: [1] 52.9 µM
inactive: all other assays above

COP(=S)(OC)Oc1ccc(SC)c(C)c1
inactive: all assays above

Oc1ccc(Cl)cc1Cc1ccccc1
active: [1] 86.5 µM and 41.3 µM | [2] 10.8 µM and 6.48 µM and 36 µM
inactive: [1] | [3] | [4] | [5] | [6] | [7] | [8] | [9] | [10]

CCCN(CCOc1c(Cl)cc(Cl)cc1Cl)C(=O)n1ccnc1
active: [1] 74.6 µM
inactive: [1] | [2] | [3] | [4] | [5] | [6] | [7] | [8] | [9] | [10]

COC(=O)c1ccccc1S(=O)(=O)NC(=O)N(C)c1nc(C)nc(OC)n1
inactive: [1]

O=C(O)C(F)(F)C(F)(F)C(F)(F)C(F)(F)C(F)(F)C(F)(F)C(F)(F)F
inactive: all assays above

O=C1c2ccccc2C(=O)N1SC(Cl)(Cl)Cl
active: [1] 13.5 µM and 22.1 µM
inactive: all other assays above

ClC1C(Cl)C(Cl)C(Cl)C(Cl)C1Cl (configuration not stated)
inactive: all assays above

COc1nn(CSP(=S)(OC)OC)c(=O)s1
inactive: all assays above

COP(=S)(OC)Oc1ccc([N+](=O)[O-])cc1
inactive: all assays above

CC(C)(C)C(O)C(Oc1ccc(Cl)cc1)n1cncn1 (configuration not stated)
active: [3] 40.2 µM and 31 µM and 43.9 µM | [4] 40.7 µM and 31.9 µM and 48.1 µM | [5] 43.8 µM and 32.4 µM and 39.9 µM | [6] 33.7 µM and 47.3 µM | [7] 32 µM and 51.8 µM | [8] 46.2 µM and 33 µM and 45.3 µM | [9] 47.5 µM and 32.6 µM and 43.3 µM | [10] 49.8 µM and 33.6 µM and 48.3 µM
inactive: [1] | [2] | [6] | [7]

CC[C@H](C)[C@H]1O[C@]2(C=C[C@@H]1C)C[C@@H]1C[C@@H](C/C=C(\C)[C@@H](O[C@H]3C[C@H](OC)[C@@H](O[C@H]4C[C@H](OC)[C@@H](O)[C@H](C)O4)[C@H](C)O3)[C@@H](C)/C=C/C=C3\CO[C@@H]4[C@H](O)C(C)=C[C@@H](C(=O)O1)[C@]34O)O2 (tested in a mixture with another compound)
active: [2] 13.9 µM | [4] 8.9 µM | [6] 0.934 µM | [9] 0.808 µM | [10] 15.6 µM
inactive: [1] | [3] | [5] | [7] | [8]

CC(C)(C)C(O)/C(=C\c1ccc(Cl)cc1Cl)n1cncn1 (configuration not stated)
active: [3] 34.4 µM | [4] 70.7 µM | [5] 37.4 µM | [6] 30.9 µM | [7] 25 µM | [8] 11.6 µM | [9] 42.4 µM | [10] 8.24 µM
inactive: [1] | [2]

COC(=O)c1ccccc1S(=O)(=O)NC(=O)Nc1nc(C)nc(OC)n1
inactive: [1]

O=C(O)CCCOc1ccc(Cl)cc1Cl
active: [3] 42.6 µM | [4] 48.7 µM | [9] 24.2 µM
not listed: [8]
inactive: all other assays above

CN1CSC(=S)N(C)C1
inactive: [1] | [2] | [8] | [10]
active: [3] 26.6 µM | [4] 21.3 µM | [5] 34.9 µM | [6] 24.9 µM | [7] 8.18 µM | [9] 35 µM

CCC(C)(C)C(=O)OC1=C(c2ccc(Cl)cc2Cl)C(=O)OC12CCCCC2
not listed: [10]
inactive: all other assays above

O=C(O)COc1ccc(Cl)cc1Cl
active: [1] 0.000116 µM
inactive: [1] | [2] | [3] | [4] | [6] | [7] | [8] | [9] | [10]

O=S1OCC2C(CO1)C1(Cl)C(Cl)=C(Cl)C2(Cl)C1(Cl)Cl (configuration not stated)
active: [1] 69.2 µM and 74.9 µM
inactive: all other assays above

Oc1cc(Cl)ccc1Oc1ccc(Cl)cc1Cl
active: [1] 79 µM | [2] 26.5 µM
inactive: [1] | [2] | [3] | [4] | [5] | [6] | [7] | [8] | [9] | [10]

CCC(C)(NC(=O)c1cc(Cl)c(C)c(Cl)c1)C(=O)CCl (configuration not stated)
active: [1] 66.8 µM | [3] 26.1 µM | [5] 28.2 µM | [6] 25.4 µM
inactive: all other assays above

O=S(=O)(O)C(F)(F)C(F)(F)C(F)(F)C(F)(F)C(F)(F)C(F)(F)C(F)(F)C(F)(F)F
inactive: [1] | [2] | [3] | [4] | [5] | [6] | [7] | [8] | [9] | [10]
active: [1] 82.4 µM and 82.8 µM | [2] 426 nM and 4.73 µM and 20.8 µM | [3] 19.8 µM and 7.26 µM and 41.3 µM | [4] 25 µM and 42.3 µM and 42.2 µM | [5] 37 µM | [6] 25.1 µM and 33.2 µM | [7] 26.5 µM and 43.5 µM | [8] 47.5 µM | [9] 14.5 µM and 36.8 µM | [10] 34.2 µM

Source: PubChem BioAssay (EPA / NIEHS)
